Potency data for 66 compounds are collected here from ChEMBL document CHEMBL1201862, “PubChem BioAssay data set” (2004).

SMILES strings stand for the structures. Screen size: about 400,000 compounds; about 2,100 (0.53%) were called active. Another 14% or so got no clear call; they are omitted. No rule for the calls is given here. The full list was thinned out, with actives kept by preference.

Ataxin-2 (Homo sapiens), sequence (Q99700 whole entry): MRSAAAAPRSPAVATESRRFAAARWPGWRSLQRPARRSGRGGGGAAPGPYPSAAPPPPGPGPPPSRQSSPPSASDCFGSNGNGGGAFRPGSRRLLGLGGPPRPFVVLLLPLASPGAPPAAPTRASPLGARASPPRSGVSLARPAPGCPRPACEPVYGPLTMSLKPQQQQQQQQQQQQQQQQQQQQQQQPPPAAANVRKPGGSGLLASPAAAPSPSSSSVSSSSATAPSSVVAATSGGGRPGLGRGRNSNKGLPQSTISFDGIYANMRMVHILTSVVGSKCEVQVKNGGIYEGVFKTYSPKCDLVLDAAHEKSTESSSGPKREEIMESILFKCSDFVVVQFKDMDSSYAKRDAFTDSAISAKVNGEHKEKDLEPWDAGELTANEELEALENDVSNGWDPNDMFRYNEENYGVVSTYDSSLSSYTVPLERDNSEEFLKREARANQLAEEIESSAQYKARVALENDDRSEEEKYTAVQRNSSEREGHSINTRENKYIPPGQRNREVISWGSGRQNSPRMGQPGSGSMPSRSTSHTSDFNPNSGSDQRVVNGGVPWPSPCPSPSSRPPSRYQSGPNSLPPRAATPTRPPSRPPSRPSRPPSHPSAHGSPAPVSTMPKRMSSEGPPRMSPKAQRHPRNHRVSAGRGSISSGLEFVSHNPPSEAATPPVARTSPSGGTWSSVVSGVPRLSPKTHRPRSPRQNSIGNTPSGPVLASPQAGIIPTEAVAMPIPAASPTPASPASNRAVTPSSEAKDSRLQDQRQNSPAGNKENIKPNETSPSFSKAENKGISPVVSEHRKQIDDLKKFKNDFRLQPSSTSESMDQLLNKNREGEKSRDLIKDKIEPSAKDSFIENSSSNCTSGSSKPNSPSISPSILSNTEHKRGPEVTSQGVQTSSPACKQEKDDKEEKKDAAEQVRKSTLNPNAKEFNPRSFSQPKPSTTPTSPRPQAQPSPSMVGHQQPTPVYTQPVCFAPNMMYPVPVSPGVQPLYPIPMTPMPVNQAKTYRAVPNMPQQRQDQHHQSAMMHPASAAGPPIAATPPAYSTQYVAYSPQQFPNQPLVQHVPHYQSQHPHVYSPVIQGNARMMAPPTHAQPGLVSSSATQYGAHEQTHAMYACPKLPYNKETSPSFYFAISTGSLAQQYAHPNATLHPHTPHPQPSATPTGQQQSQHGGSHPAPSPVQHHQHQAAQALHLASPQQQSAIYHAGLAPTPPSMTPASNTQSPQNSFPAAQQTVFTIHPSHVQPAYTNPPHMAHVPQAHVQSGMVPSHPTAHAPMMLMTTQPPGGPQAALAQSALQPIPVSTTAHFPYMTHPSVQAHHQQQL

This assay has as its target Ataxin-2 (Homo sapiens) (UniProt Q99700). In words: qHTS for Inhibitors of ATXN expression. It is filed as functional.
Take `Cc1cc2oc(=O)cc(CN3CCOCC3)c2cc1Cl`: the Potency result was “inactive”.

With `C[C@]12CCCC[C@@H]1CC[C@@H]1[C@@H]2CC[C@@]2(C)[C@H]1CC[C@@]2(O)CNCCO`, the Potency entry was “inactive”.

Turning to `NNc1nc2cccnc2n(CCNc2ncc(C(F)(F)F)cc2Cl)c1=O`, the Potency result is “inactive”.

`COc1ccc(CC2(CO)CCN(Cc3ccc4c(c3)CCO4)CC2)cc1`: the Potency entry was “inactive”.

With `Nc1cc(C(F)(F)F)cc([N+](=O)[O-])c1N`, the Potency entry is “inactive”.

`O=C(NC1CCCC1)C(c1ccc(Cl)cc1)N(Cc1ccc(F)cc1)C(=O)CCl` (stereo unspecified): the Potency was 39.8 µM (active).

In the case of `CCOC(=O)c1cnc2ccc(C)cc2c1N(C)Cc1ccccc1`, the Potency entry was “inactive”.

Consider `CCOc1ncccc1C(=O)NC(C)CCc1ccccc1` (stereo unspecified), for which the Potency result is “inactive”.

In the case of `O=C1/C(=C/Nc2nnc(CCCO)[nH]2)c2ccccc2C(=O)N1c1ccccc1Cl`, the Potency result was “inactive”.

`COc1ccc(NC2=C(C(C)=O)C(c3ccc(OC)cc3)C(C(C)=O)C(C)(O)C2)cc1` (stereo unspecified): the Potency entry is “inactive”.

On to `CCOc1cc(CNCCc2ccc(S(N)(=O)=O)cc2)ccc1OCC(=O)NC(C)(C)C`, for which the Potency is 39.8 µM (active).

For `CCOc1ccc2nc(N3C(=O)CNC3=S)sc2c1`, the Potency is 39.8 µM (active).

In the case of `Cc1cc2cc(C#N)c(NCCN=C(S)NCCCN3CCOCC3)nc2cc1C`, the Potency result is “inactive”.

`Cc1ccc(S(=O)(=O)[N-]c2nc3ccccc3nc2-[n+]2ccn(Cc3ccccc3)c2)cc1`: the Potency result is “inactive”.

Consider `Cc1ccc2nc(-c3ccco3)c(CC3CCCCC3)n2c1`, for which the Potency was 22.4 µM (active).

For the compound `COc1ccc(C2C(C(=O)c3ccco3)=C(O)C(=O)N2c2nnc(C)s2)cc1` (stereo unspecified), the Potency result was “inactive”.

Turning to `Cc1coc2c1C(=O)C(=O)c1c-2ccc2c(C)cccc12`, the Potency is 10 µM (active).

In the case of `CC(NC(=O)CNC(=O)C(Cc1ccccc1)NC(=O)OCc1ccccc1)C(N)=O` (stereo unspecified), the Potency result is “inactive”.

With `C/N=c1\scc(C)n1/N=C/c1cc(Br)c(O)c(Br)c1`, the Potency entry is “inactive”.

Consider `CCOC(=O)c1sc2c(c1C)C(c1cccs1)C1=C(O)CCCC1=N2` (stereo unspecified), for which the Potency entry is “inactive”.

With `O=C(COC(=O)c1ccccc1C(=O)c1ccc(Cl)c([N+](=O)[O-])c1)NC1CCCCCC1`, the Potency is 35.5 µM (active).

`COc1ccccc1N(C(C)=O)C1=C(Cl)C(=O)c2ccccc2C1=O`: the Potency entry was “inactive”.

For the compound `O=C(Nc1ccccc1C(=O)Nc1ccccc1C(=O)O)c1ccccc1`, the Potency result is “inactive”.

In the case of `CCCc1cnc(Nc2nc(C(N)Cc3ccc(C(F)(F)F)cc3)cs2)nc1` (stereo unspecified), the Potency is 22.4 µM (active).

`CCOCCCn1/c(=N/C(C)=O)c(C(=O)OCC)cc2c(=O)n3ccccc3nc21`: the Potency result is “inactive”.

As to `O=C(O)c1cc(Cl)c(Cl)cc1C(=O)N(Cc1ccccc1)Cc1ccccc1`, the Potency result is “inactive”.

As for `C[C@H](CO)N1C[C@H](C)[C@@H](CN(C)Cc2ccc(Cl)c(Cl)c2)Oc2c(NC(=O)C3CC3)cccc2C1=O`, the Potency is 28.2 µM (active).

In the case of `CCOc1cc(/C=C2/C(=N)N3N=C(CC(=O)N4CCCC4)SC3=NC2=O)ccc1O`, the Potency entry was “inactive”.

As to `COc1ccc(OCC(=O)Nc2nccs2)cc1`, the Potency entry is “inactive”.

For the compound `COc1ccc(Cc2nnc(NC(=O)C3CC(=O)N(c4ccc(OC)cc4)C3)s2)cc1` (stereo unspecified), the Potency result was “inactive”.

With `CCCN1CNc2c(c(=O)[nH]c(=S)n2CCc2ccccc2)C1`, the Potency result was “inactive”.

Consider `CCOC(=O)Cc1csc(NC(=O)COc2ccc3c(C)cc(=O)oc3c2)n1`, for which the Potency entry is “inactive”.

On to `O=C(Nc1nnc(-c2ccc3c(c2)CCCC3)o1)c1ccccc1`, for which the Potency is 39.8 µM (active).

For the compound `COc1ccc(CN2CCCC(N3CCN(c4cccc(Cl)c4)CC3)C2)cc1OC` (stereo unspecified), the Potency result is “inactive”.

`CCOCCCN=C(S)NCCNc1nc2ccc(C)cc2cc1C#N`: the Potency result was “inactive”.

`O=S(=O)(Nc1nc2n(n1)C(c1ccc(F)cc1)C=C(c1ccccc1)N2)c1ccc(Cl)cc1` (stereo unspecified): the Potency entry was “inactive”.

For the compound `CCCCOCCCNC(=O)C[C@@H]1C[C@@]2(C(=O)OC)CCCCC=C2N(CCC2=CCCCC2)C1=O`, the Potency was 35.5 µM (active).

On to `Cc1ccc(OCCn2cc(/C=N/NC(=O)c3ccncc3)c3ccccc32)cc1`, for which the Potency result was “inactive”.

Take `Clc1nc(N2CCOCC2)ncc1Br`: the Potency entry was “inactive”.

In the case of `CC(=O)Nc1ccc(C2=NN(c3ccccc3)C(c3ccccc3)C2)cc1` (stereo unspecified), the Potency result was “inactive”.

With `O=C(COc1ccc(Br)cc1)NCCN1CCCC1`, the Potency result is “inactive”.

As to `O=C(NCc1ccc2c(c1)OCO2)c1nc(S(=O)(=O)Cc2ccccc2F)ncc1Cl`, the Potency was 20 µM (active).

For `Cc1c(CN2CCCC(C(=O)Nc3cccc(-n4cccn4)c3)C2)cnn1C` (stereo unspecified), the Potency entry was “inactive”.

Take `O=C(CC[C@H]1O[C@@H](n2ccc(=O)[nH]c2=O)[C@H](O)[C@@H]1O)N[C@H](Cc1ccccc1)C(=O)NCCCN1CCCC1=O`: the Potency entry is “inactive”.

`CC(=O)Oc1ccc2ccc(=O)oc2c1`: the Potency result was “inactive”.

In the case of `Cc1ccc(-c2nc3ncccc3o2)cc1N`, the Potency entry is “inactive”.

Regarding `CC(C)CN(CC(C)C)C(S)=Nc1ccc(Cl)cc1`, the Potency entry was “inactive”.

As for `O=C(c1nnsc1S(=O)(=O)c1ccc(Cl)cc1)N1CCOCC1`, the Potency is 26.7 µM (active).

Take `Cn1c(N)c(C(=O)COC(=O)c2ccccc2C(=O)c2ccc(Cl)c([N+](=O)[O-])c2)c(=O)n(C)c1=O`: the Potency was 20 µM (active).

With `O=C(Cn1cnc2ccccc21)Nc1cccc([N+](=O)[O-])c1`, the Potency result is “inactive”.

Turning to `COc1ccccc1N(CC(=O)NC1CCCC1)C(=O)CCC(=O)Nc1ccccn1`, the Potency result was “inactive”.

As for `CC(C)c1ccc2c(c1)CCC1C(C)(CN)CCCC21C` (stereo unspecified), the Potency is 39.8 µM (active).

Consider `O=C(COC(=O)c1c2c(nc3ccccc13)/C(=C\c1ccco1)CC2)NC1CCCC1`, for which the Potency entry is “inactive”.

Turning to `COc1ccc(COC(=O)C2CC(=O)N(Cc3ccccc3)C2)cc1` (stereo unspecified), the Potency result was “inactive”.

Regarding `COc1ccc(OC)c2sc(N(CCN(C)C)C(=O)/C=C/c3cccs3)nc12`, the Potency is 28.2 µM (active).

Regarding `COC(=O)c1ccc(C(=O)OC)c(NC(=S)N2CCN(c3ccccc3F)CC2)c1`, the Potency result is “inactive”.

Turning to `CCOC(=O)c1cc2c(=Cc3ccc(N(C)C)cc3)c3ccccc3n2[n+]1C`, the Potency is 13.4 µM (active).

As to `COC(=O)c1ccc(CSc2cc(C)c3ccccc3n2)o1`, the Potency entry was “inactive”.

As for `C=CCN1C(=O)/C(=C2\C(=O)Nc3ccccc32)S/C1=N/c1ccc(O)cc1`, the Potency is 31.6 µM (active).

Turning to `O=C(c1ccc(Cl)cc1)C1CCN(C(=O)c2ccccc2F)CC1`, the Potency entry is “inactive”.

`CC(C)NC(=O)N1c2ccccc2Sc2ccccc21`: the Potency result was “inactive”.

Regarding `Cc1ccc(NC(=O)/C(C#N)=C/c2cc(C)n(-c3ccc(Br)cc3)c2C)cc1C`, the Potency was 35.5 µM (active).

Take `O=C(N/N=C/c1ccc(N2CCOCC2)cc1)c1ccc(NS(=O)(=O)c2cccs2)cc1`: the Potency entry was “inactive”.

In the case of `COc1cc(/C=C(\C#N)c2nc3ccccc3[nH]2)cc(Br)c1OCc1ccccc1`, the Potency result was “inactive”.

In the case of `COC(=O)c1ccc(CO/N=C/c2ccc(OC)cc2)o1`, the Potency entry was “inactive”.

In the case of `C=CCn1c(=N)c(C(=O)NCCCOC)cc2c(=O)n3cc(C)ccc3nc21`, the Potency result was “inactive”.
